# The campaign covered roughly 48,000 compounds. About 13,000 (27%) showed an effect of 50% or more. This is one part of the list.
# Test system: Wolbachia pipientis
# Experiment: Anti-Wolbachia Cell-Based Screen
# Assay type: functional
# Design: scale not given: in the data most compounds retested in dose-response had high values
# Conditions: 5 µM
row,Structure (SMILES),Percent Effect [%]
1,CC(C)(C)OC(=O)N1CCCN(Cc2ccon2)c2ccccc21,7.757
2,Cc1n[nH]c(C2CN(C(=O)c3ccc(Cl)o3)CCO2)n1 (stereo not drawn),-21.06
3,COc1nccnc1N1CCC2(CCCN(C(C)C)C2=O)C1 (stereo not drawn),-3.964
4,COC(=O)N1CC[C@@]2(C1)[C@H](OC)CN(c1ccccc1)S2(=O)=O,101.1
5,Cn1cncc1-c1nnc([C@H]2CCN(CC(C)(C)C)C2)o1,-4.073
6,CC(C)C(=O)N1CCCC12CCCN(C(=O)c1ccno1)C2 (stereo not drawn),-3.277
7,Cc1ccc(F)cc1NC(=O)NCC(C)N1CCOCC1 (stereo not drawn),9.148
8,COc1ccc(C(=O)C2CCCN(c3nccc(N)n3)C2)c(C)c1 (stereo not drawn),21.82
9,CC(NCc1ccc(F)cc1)c1ccc2[nH]c(=O)[nH]c2c1 (stereo not drawn),94.79
10,O=C(c1ccccc1)C1CCN(Cc2cc3c(cc2O)CCC3)CC1,-3.001
11,CN1CCc2c(CNc3ncccn3)n[nH]c2C1.O=C(O)C(F)(F)F,-10.34
12,CN(C)CCn1ccc(NC(=O)NC(C)(C)c2nccs2)n1,4.261
13,CC(C)Nc1ncc(-c2ccncc2)c([C@@H]2CCCO2)n1,174
14,COc1cccc(NC(=O)NCC(Cc2cnn(C)c2)C(N)=O)c1 (stereo not drawn),2.392
15,Fc1ccc(-c2nnc(CN3CCCC(Cn4cncn4)C3)o2)cc1 (stereo not drawn),112.2
16,CSc1ccsc1C(=O)N1CCN(CC(C)(C)O)CC1,6.232
17,CC(C)c1cc2c(s1)NC(c1ccccc1)NC2=O (stereo not drawn),97.8
18,CC(C)(C)c1cnc(CN2CCC(c3ccnn3CCO)CC2)o1,-7.147
19,O=C(CN1CCOc2ccc(Cl)cc21)NCc1ncc[nH]1,-5.45
20,Cn1ccc2c(C(=O)N3CCC4(CCOC4)C3)cccc21 (stereo not drawn),-11.85
21,NC(=O)[C@@H]1Cc2ccccc2CN1CCc1cccs1,-22.09
22,CC(C)[C@@H]1CN(CCOc2ccccc2)C[C@H]1NS(=O)(=O)N(C)C,3.365

row,Structure (SMILES),Percent Effect [%]
1,Nc1ncc(-c2cccc(NC(=O)[C@@H]3CCCCN3)c2)cn1,116.6
2,CCOCC(=O)NCC(Cc1cccc(F)c1)n1cccc1 (stereo not drawn),6.887
3,COCCN1Cc2ccccc2C2(CCN(S(C)(=O)=O)CC2)C1,109.9
4,COC(=O)c1ccc(N2CCN(C(=O)c3cnn(C)c3)C(C)C2)cc1 (stereo not drawn),5.538
5,NC(=O)CN1CCCC1c1ccccc1Br (stereo not drawn),-4.067
6,c1ccc(-c2nnc3sc(CCN4CCCCCC4)nn23)cc1,117.6
7,Cc1csc(NC(=O)NCCCN2CCC(C(N)=O)CC2)n1,96.37
8,CCc1ccc(C(=O)N2CCCC3(CCCC(=O)N3C)C2)cc1 (stereo not drawn),97.96
9,Cc1cc(C)c(C#N)c(N2CCC(Cc3ccccc3)CC2)n1,-43.81
10,Cc1nc(CSCCC(=O)NCc2ccc(-n3cncn3)nc2)cs1,103.5
11,CC(=O)c1cn(CCC(=O)NCCC(=O)O)c2ccccc12,11.28
12,O=C(Cn1ccc2sccc2c1=O)NCc1ccc2c(c1)OCO2,0.2723
13,Cc1ccc(CNC(C)c2cc(F)ccc2N2CCN(C)CC2)o1 (stereo not drawn),-9.069
14,CC(=O)NC(Cc1c[nH]c2cc(F)ccc12)C(=O)Nc1nncs1 (stereo not drawn),-20.07
15,CS(=O)(=O)N1C[C@H]2CCCN(Cc3nccs3)[C@H]2C1.O=C(O)C(F)(F)F,1.749
16,NC(=O)c1csc(C(=O)N2CCCC(n3cccn3)C2)c1 (stereo not drawn),118.9
17,COc1ccc(N2CCCC3(C2)CN(c2cccnc2)CCO3)cc1.O=C(O)C(F)(F)F (stereo not drawn),0.9473
18,Cc1cccc(N2CCN(CC(=O)N3CCCC(N(C)C)CC3)CC2)c1 (stereo not drawn),-50.72
19,CNS(=O)(=O)c1ccc(CN2CCC(c3ccncc3)CC2)cc1,-2.48
20,CCN1CC(C(=O)NCc2nn(CC)c3ccccc23)CCC1=O (stereo not drawn),10.79
21,Cc1n[nH]c(C2CN(C(=O)c3ccon3)CCO2)n1 (stereo not drawn),-8.521
22,CSc1cc2c(cc1NC(=O)NCc1ccco1)OCCO2,-2.93

row,Structure (SMILES),Percent Effect [%]
1,COc1ccccc1NC(=O)C1(c2ccccc2)CCOCC1,98.14
2,COC[C@@H]1CC[C@H]2[C@H](CCN2S(=O)(=O)c2ccc(F)cc2)O1,6.066
3,Cc1ncc2c(n1)CN(CC1CCCCO1)CC2 (stereo not drawn),1.379
4,O=S(=O)(N[C@H]1CC[C@H]1NC1Cc2ccccc2C1)c1cccnc1,1.504
5,Cc1ccc(CNC(=O)CCSCc2csc(C)n2)cn1,-0.6284
6,CCN1CCCC(C)(C(=O)NCCc2n[nH]c(=O)[nH]2)C1 (stereo not drawn),34.99
7,O=C(Nc1ncn(CC(=O)N2CCCCCC2)n1)C1CCCO1 (stereo not drawn),-2.557
8,CC1(C)CN=C(N2CCN(CCCN3CCOCC3)CC2)S1,99.8
9,CCOCc1nccc(-c2ccc(OCC)c(C(=O)O)c2)n1,-8.809
10,Cc1noc(C)c1C(=O)N1CCC2(CC(N(C)c3ccncn3)C2)C1 (stereo not drawn),121.5
11,Cc1ccc2c(c1)nc1n2[C@@H](CNC(=O)c2cncnc2)COC1,-17.88
12,CN(CC(=O)N1CCCC1c1noc(C2CC2)n1)C1CC1 (stereo not drawn),-4.612
13,CN(CC(O)C1CC1)C(=O)c1ccc(-c2nc(C3CC3)no2)cc1 (stereo not drawn),4.636
14,CCc1noc(CNCC2CCCN2c2cccnn2)n1 (stereo not drawn),129.4
15,CC(=O)NCC(=O)N1CCn2cc(CN3CCCCC3)nc2C1.O=C(O)C(F)(F)F,-3.049
16,CC(C)c1ccc(-n2cc(O)c(C(=O)O)n2)cc1,3.312
17,N#Cc1cccc(NC2CC(=O)N(CCCc3ccccc3)C2)n1 (stereo not drawn),-4.151
18,CC(=O)NCCNC(=O)N(C)Cc1ccc2c(c1)OCCO2,1.28
19,O=C(NCC1CC1)c1cc2c(s1)CCN2C(=O)c1ccc(F)cc1,95.26
20,O=C(c1c2c(N3CCOCC3)ncnc2n2ccccc12)N1CCCC1,-0.1651
21,CS(=O)(=O)NC1CCCN(C(=O)Nc2cccnc2)C1 (stereo not drawn),122.7
22,COc1ccc(CNC2CCCc3nc(N(C)C)ncc32)c(OC)c1 (stereo not drawn),113.1

row,Structure (SMILES),Percent Effect [%]
1,CC(C)N1CCOC(CC(=O)N2CCCN(Cc3ccncc3)CC2)C1 (stereo not drawn),108.1
2,Cc1ncccc1Oc1nccnc1C1CCCN(C(C)C)C1 (stereo not drawn),134.2
3,Cc1cc2nc(C(C)C)cc(NCC(c3ccccn3)N(C)C)n2n1 (stereo not drawn),15.65
4,O=C(CNc1ccccc1S(=O)(=O)C(F)F)NCc1ccco1,0.5887
5,Cc1cccc(N2N=C(C(=O)NC(C)Cc3ccco3)CCC2=O)c1 (stereo not drawn),19.33
6,CCc1cn[nH]c1C1CCCN(C(=O)c2ncoc2C(C)C)C1 (stereo not drawn),0.179
7,CNC(=O)[C@@H]1C[C@@H](NC(=O)CCCc2cccs2)CN1C1CCOCC1,-14.74
8,CCOCC1CN(C(=O)Cc2cccs2)Cc2ccnn2C1 (stereo not drawn),-16.86
9,COCCN1CCCCC12CC(=O)N(c1ccccc1OC)C2.O=C(O)C(F)(F)F (stereo not drawn),105
10,O=C1CN(Cc2cnc3c(-c4ccccc4)cnn3c2)CCCN1,-7.334
11,COC(=O)c1ccc(NC(=O)CCc2ccncc2)c(C)c1,-3.514
12,CO[C@@H]1CCN(Cc2c(C)noc2C)[C@@H]2CN(Cc3ccco3)C[C@@H]21.O=C(O)C(F)(F)F.O=C(O)C(F)(F)F,102.8
13,Cn1ccnc1CN1CCCC1c1noc(C2CC2)n1 (stereo not drawn),3.243
14,Cc1ccc(NC(=O)c2nc3c(s2)CCCN3C(=O)C2CC2)cn1.O=C(O)C(F)(F)F,7.338
15,COc1ccccc1C(=O)N1Cc2cc(C)ccc2OCC1CN(C)C.Cl (stereo not drawn),-11.9
16,Cc1c(C2N3C[C@]4(C(C)C)CN2C[C@](C(C)C)(C3)C4=O)[nH]c(=O)[nH]c1=O (stereo partly drawn),123.1
17,Cc1n[nH]c(SCC(=O)NC(c2ccncc2)C(C)C)n1 (stereo not drawn),1.831
18,CC(C)n1cnc(-c2nc(C(=O)N3CCCC3)c3ccccn23)c1,-0.8191
19,CN1CCOC(CNCc2coc(-c3cccc(Cl)c3)n2)C1 (stereo not drawn),93.12
20,CC(=O)N1CCN(C(=O)c2sccc2Br)CC1,-5.711
21,Cc1nn(C)c(N2CCOCC2)c1CNCC1CCS(=O)(=O)C1 (stereo not drawn),-15.3
22,O=C(NC1CC1)[C@H]1C[C@H]2OCC[C@H]2N(Cc2ccco2)C1,-4.068

row,Structure (SMILES),Percent Effect [%]
1,Cc1ccc(CN2CCc3c(C(=O)N(C)C)nn(C)c3C2)s1.O=C(O)C(F)(F)F,-3.635
2,Cc1nn(C)c(N(C)C)c1CNCCC(=O)NC1CCCCC1,122.8
3,CC(C(=O)N1CCC(Cc2ccc(F)cc2)CC1)n1ccnc1 (stereo not drawn),-3.796
4,Cc1c(NC(C)C(C)C)cccc1C(=O)NCc1nnc(C)n1C (stereo not drawn),0.4576
5,O=C(NCCNc1cnccn1)N1CCc2ccccc2C1,3.9
6,O=C(NCC(O)c1ccc(F)cc1F)c1ccccc1 (stereo not drawn),4.07
7,COc1ccc(CN2CCC3(CCCNC3)C2)cc1Cn1cccn1 (stereo not drawn),-22.52
8,CN(C)c1nccc(C2CCN(C3CCCCC3O)CC2)n1 (stereo not drawn),139.6
9,CCOC(=O)N1CCN(CC(=O)Nc2nnc(C)s2)CC1,-13.53
10,Cn1cnc2c1C(COCc1ccccc1)N(Cc1ccccn1)CC2.O=C(O)C(F)(F)F.O=C(O)C(F)(F)F (stereo not drawn),9.45
11,CN(C(=O)c1ncn2c1CN(C)S(=O)(=O)c1ccccc1-2)C1CC1.O=C(O)C(F)(F)F,110.5
12,CN1CCN([C@@H]2CN(C(=O)c3ccsc3)[C@@H]3CCCO[C@H]23)CC1,-4.041
13,NC(=O)NC(=O)CCN(Cc1ccccc1)CC1CCOCC1,-17.87
14,CC(CO)(NC(=O)Nc1nncs1)C1CCCCC1 (stereo not drawn),-9.276
15,Cc1n[nH]cc1CNC1(c2ccc(F)cc2)CCCC1,2.933
16,CN1CCCn2c(nc(CNC(=O)c3nccn3C)cc2=O)C1.O=C(O)C(F)(F)F.O=C(O)C(F)(F)F,-10.78
17,CNC(=O)C(C)(C)N1CCC[C@H]1C(=O)NC1CC1,8.345
18,COc1ccc(Cl)cc1NCC(=O)NCCc1ccccn1,3.443
19,CCc1ocnc1C(=O)N1CCC(C2CCN(c3ncccn3)CC2)C1 (stereo not drawn),-3.497
20,Cc1noc(C)c1CN1CCO[C@H]2CN(Cc3cccc(F)c3)C[C@H]21.O=C(O)C(F)(F)F.O=C(O)C(F)(F)F,84.77
